Test results as given in the supplement of paper PMC10849652.
About 8,800 targets were measured; listed, in parts, are those with a hit and a random draw of the rest. About 0.5% of all pairs of compound and target were hits.

How the values were obtained:
Assay in all cases: log2 fold change, soluble protein after heating vs DMSO (PISA); higher = thermal stabilisation; K562 lysate, 10 uM; active = over 0.2 and 3.5 SD of the protein, either way, in both replicates (recomputed)
nilotinib = compound: Cc1cn(-c2cc(NC(=O)c3ccc(C)c(Nc4nccc(-c5cccnc5)n4)c3)cc(C(F)(F)F)c2)cn1 [nilotinib]
In short: (§1)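 A 30 min treatment with 10 μM compound was applied to crude K562 extract at 1 mg/mL protein in PBS pH 7.4 with 1 mM MgCl2. Heating for 3 min spanned 48°C-58°C, after which aliquots were pooled, adjusted to 0.5% NP-40 at 4°C and spun at 21,000xg for 90 min. TMTpro 16plex LC-MS/MS of the supernatant, with channel sums equalised, gave values recorded as log-two fold change in thermal stability against solvent controls, from duplicates.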

[1] = compound: Cc1nc(Nc2n[nH]c3c2CN(C(=O)N[C@H](CN(C)C)c2ccccc2)C3(C)C)c2sccc2n1
In short: as §1

dasatinib = compound: Cc1nc(Nc2ncc(C(=O)Nc3c(C)cccc3Cl)s2)cc(N2CCN(CCO)CC2)n1 [dasatinib]
In short: as §1

[2] = compound: Cc1ncc(-c2ccnc(Nc3ccc(S(C)(=O)=O)cc3)n2)n1C(C)C
In short: as §1

[3] = compound: Cn1cc(-c2ccc3c(c2)CCN3C(=O)Cc2cccc(C(F)(F)F)c2)c2c(N)ncnc21
In short: as §1

quisinostat = compound: Cn1cc(CNCC2CCN(c3ncc(C(=O)NO)cn3)CC2)c2ccccc21 [quisinostat]
In short: as §1

tipifarnib = compound: Cn1cncc1[C@@](N)(c1ccc(Cl)cc1)c1ccc2c(c1)c(-c1cccc(Cl)c1)cc(=O)n2C [tipifarnib]
In short: as §1

[4] = compound: NC(=O)Nc1cc(-c2cccc(F)c2)sc1C(=O)N[C@H]1CCCNC1
In short: as §1

[5] = compound: NC(=O)c1cnc(N[C@@H]2CCCC[C@@H]2N)nc1Nc1cccc(-n2nccn2)c1
In short: as §1

[6] = compound: NC1(c2ccc(-c3nc4ccn5c(=O)[nH]nc5c4cc3-c3ccccc3)cc2)CCC1
In short: as §1

Measured: log2 fold change

DIAPH3 (UniProt Q9NSV4)
inactive: nilotinib -0.019 | [1] 0.019 | dasatinib -0.167 | [2] -0.021 | [3] 0.029 | quisinostat -0.093 | tipifarnib -0.041 | [4] 0.057 | [5] 0.077 | [6] 0.019

DDX20 (UniProt Q9UHI6)
inactive: nilotinib -0.009 | [1] 0.008 | dasatinib -0.054 | [2] 0.003 | [3] 0.058 | quisinostat -0.058 | tipifarnib -0.01 | [4] 0.095 | [5] 0.03 | [6] -0.024

DMXL1 (UniProt Q9Y485)
inactive: nilotinib 0.03 | [1] 0.006 | dasatinib -0.017 | [2] -0.005 | [3] 0.025 | quisinostat -0.009 | tipifarnib -0.015 | [4] 0.01 | [5] 0.014 | [6] 0.034

CSK (UniProt P41240)
inactive: nilotinib 0.144 | [1] 0.125 | [2] 0.002 | [3] 0.102 | quisinostat -0.08 | tipifarnib -0.041 | [5] 0.071 | [6] -0.043
active: dasatinib 0.578 | [4] 0.646

CHFR (UniProt Q96EP1)
inactive: nilotinib 0.035 | [1] 0.082 | dasatinib 0.017 | [2] 0.019 | [3] 0.049 | quisinostat 0.02 | tipifarnib 0.013 | [4] 0.036 | [5] 0.246 | [6] 0.005

CLUH, A0A494C0R8
inactive: nilotinib 0.026 | [1] 0.146 | dasatinib 0.028 | [2] -0.022 | [3] 0.015 | quisinostat -0.165 | tipifarnib -0.033 | [4] 0.022 | [5] -0.045 | [6] 0.046

CNDP2 (UniProt Q96KP4)
inactive: nilotinib 0.039 | [1] -0.023 | dasatinib 0.017 | [2] 0.051 | [3] -0.05 | quisinostat -0.074 | tipifarnib -0.008 | [4] 0.004 | [5] 0.013 | [6] -0.003

CHORDC1 (UniProt Q9UHD1)
Chain of UniProt Q9UHD1 (Q9UHD1 whole entry, looked up): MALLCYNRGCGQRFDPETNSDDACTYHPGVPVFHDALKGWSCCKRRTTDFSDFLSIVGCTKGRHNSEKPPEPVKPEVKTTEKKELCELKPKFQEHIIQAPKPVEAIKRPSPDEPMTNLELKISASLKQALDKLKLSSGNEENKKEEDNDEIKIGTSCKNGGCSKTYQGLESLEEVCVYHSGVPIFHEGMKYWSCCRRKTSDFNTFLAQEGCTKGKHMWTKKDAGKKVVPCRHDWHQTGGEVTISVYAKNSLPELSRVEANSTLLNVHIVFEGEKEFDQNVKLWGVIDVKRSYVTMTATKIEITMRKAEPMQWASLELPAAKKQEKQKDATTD
inactive: nilotinib 0.024 | [1] -0.003 | dasatinib 0.016 | [2] 0.034 | [3] 0.008 | quisinostat 0.018 | tipifarnib 0.021 | [4] -0.015 | [5] 0 | [6] -0.005

DHCR7 (UniProt Q9UBM7)
inactive: nilotinib -0.013 | [1] 0.016 | dasatinib 0.011 | [2] 0 | [3] 0.013 | quisinostat 0.234 | tipifarnib 0.015 | [4] 0.029 | [5] 0.008 | [6] 0.047

DCTN1 isoform 4 (UniProt Q14203)
Chain of UniProt Q14203 (Q14203 whole entry, looked up): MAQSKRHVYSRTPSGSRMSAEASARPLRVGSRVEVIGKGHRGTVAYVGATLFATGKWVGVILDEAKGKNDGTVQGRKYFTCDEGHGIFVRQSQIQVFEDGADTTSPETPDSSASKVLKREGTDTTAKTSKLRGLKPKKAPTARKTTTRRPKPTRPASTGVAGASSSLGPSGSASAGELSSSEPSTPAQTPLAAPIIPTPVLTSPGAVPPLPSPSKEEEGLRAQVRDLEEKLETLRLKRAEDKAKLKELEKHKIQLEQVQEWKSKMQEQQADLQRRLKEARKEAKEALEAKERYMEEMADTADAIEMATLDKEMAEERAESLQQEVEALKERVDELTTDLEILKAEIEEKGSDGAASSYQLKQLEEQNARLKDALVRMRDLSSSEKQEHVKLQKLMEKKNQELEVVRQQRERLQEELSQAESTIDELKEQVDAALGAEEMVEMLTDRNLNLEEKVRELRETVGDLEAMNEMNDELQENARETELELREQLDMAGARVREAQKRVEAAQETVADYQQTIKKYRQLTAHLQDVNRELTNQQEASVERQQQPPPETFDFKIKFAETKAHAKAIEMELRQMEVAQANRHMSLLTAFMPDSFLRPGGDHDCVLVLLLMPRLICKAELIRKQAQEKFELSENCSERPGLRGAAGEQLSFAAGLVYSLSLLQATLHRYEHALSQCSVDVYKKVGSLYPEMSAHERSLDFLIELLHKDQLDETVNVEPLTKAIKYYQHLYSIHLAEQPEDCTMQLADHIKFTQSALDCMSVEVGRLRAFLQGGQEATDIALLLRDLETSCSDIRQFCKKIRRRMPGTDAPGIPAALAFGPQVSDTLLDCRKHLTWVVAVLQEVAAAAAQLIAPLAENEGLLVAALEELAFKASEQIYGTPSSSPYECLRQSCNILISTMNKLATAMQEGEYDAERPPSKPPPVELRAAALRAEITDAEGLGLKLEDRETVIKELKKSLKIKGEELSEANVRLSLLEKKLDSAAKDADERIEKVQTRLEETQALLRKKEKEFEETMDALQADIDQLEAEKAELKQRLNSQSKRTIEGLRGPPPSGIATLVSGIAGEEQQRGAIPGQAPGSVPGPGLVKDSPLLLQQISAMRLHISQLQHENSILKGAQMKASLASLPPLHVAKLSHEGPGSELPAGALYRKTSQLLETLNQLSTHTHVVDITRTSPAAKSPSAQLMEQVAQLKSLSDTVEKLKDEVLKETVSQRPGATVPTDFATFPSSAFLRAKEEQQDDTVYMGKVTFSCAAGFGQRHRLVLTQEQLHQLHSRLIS
inactive: nilotinib 0.304 | [1] -0.331 | dasatinib -0.163 | [2] -0.288 | [3] -0.051 | quisinostat -0.064 | tipifarnib -0.064 | [4] 0.074 | [5] 0.139 | [6] 0.169

CKAP5 (UniProt Q14008)
inactive: nilotinib 0 | [1] 0.002 | dasatinib -0.024 | [2] -0.005 | [3] 0.026 | quisinostat -0.03 | tipifarnib -0.028 | [4] 0.021 | [5] 0.01 | [6] 0.006

COASY isoform 2 (UniProt Q13057)
inactive: nilotinib -0.043 | [1] -0.015 | dasatinib -0.071 | [2] -0.023 | [3] 0.069 | quisinostat -0.078 | tipifarnib 0.012 | [4] 0.041 | [5] -0.023 | [6] -0.046

DDX39A (UniProt O00148)
inactive: nilotinib -0.002 | [1] 0.02 | dasatinib 0.001 | [2] 0.007 | [3] 0.06 | quisinostat -0.018 | tipifarnib -0.053 | [4] 0.075 | [5] 0.036 | [6] -0.013

CUEDC2 (UniProt Q9H467)
Chain of UniProt Q9H467 (Q9H467 whole entry, looked up): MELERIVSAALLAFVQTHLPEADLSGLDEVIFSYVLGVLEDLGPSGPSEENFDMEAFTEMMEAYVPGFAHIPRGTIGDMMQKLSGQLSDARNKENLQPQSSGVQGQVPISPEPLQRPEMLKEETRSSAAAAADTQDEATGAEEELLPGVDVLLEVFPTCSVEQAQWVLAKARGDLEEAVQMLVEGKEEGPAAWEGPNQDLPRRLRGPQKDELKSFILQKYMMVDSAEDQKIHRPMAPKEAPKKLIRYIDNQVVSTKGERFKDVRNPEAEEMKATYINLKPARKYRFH
inactive: nilotinib -0.038 | [1] 0.055 | dasatinib 0.015 | [2] 0.028 | [3] 0.009 | quisinostat -0.046 | tipifarnib 0.009 | [4] -0.012 | [5] -0.021 | [6] 0.016

CSNK2B (UniProt P67870)
Chain of UniProt P67870 (P67870 whole entry, looked up): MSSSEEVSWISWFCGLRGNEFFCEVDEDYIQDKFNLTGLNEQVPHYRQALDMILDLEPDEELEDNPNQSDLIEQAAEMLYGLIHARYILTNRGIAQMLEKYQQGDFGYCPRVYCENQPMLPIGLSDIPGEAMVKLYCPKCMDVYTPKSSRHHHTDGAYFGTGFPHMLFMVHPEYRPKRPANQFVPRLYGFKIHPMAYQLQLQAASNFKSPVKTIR
inactive: nilotinib 0.086 | [1] -0.029 | dasatinib -0.014 | [2] 0.034 | [3] -0.006 | quisinostat -0.005 | tipifarnib -0.058 | [4] 0.028 | [5] 0.042 | [6] -0.049

DAPK1 isoform 3 (UniProt P53355)
inactive: nilotinib -0.061 | [1] 0.017 | dasatinib -0.052 | [2] -0.146 | [3] -0.049 | quisinostat -0.135 | tipifarnib 0.056 | [5] -0.103 | [6] -0.075
active: [4] 0.812

DALRD3 (UniProt Q5D0E6)
inactive: [5] -0.03 | [6] 0.207

CLASP1 isoform 4 (UniProt Q7Z460)
inactive: nilotinib -0.113 | [1] 0.126 | [2] 0.09 | tipifarnib -0.301 | [6] 0.111

CHMP4A (UniProt H0YIN6)
inactive: dasatinib 0.294 | [3] -0.06 | quisinostat -0.502 | [4] 0.041 | [5] 0.066

CSAD isoform 3 (UniProt Q9Y600)
inactive: quisinostat -0.035 | [4] -0.001 | [6] -0.153

CLIP1, A0A3B3ITA2
inactive: quisinostat -0.169 | [4] 0.017

CLASP2 (UniProt O75122)
inactive: nilotinib 0.013 | [1] -0.14 | [2] -0.061 | quisinostat -0.135 | tipifarnib -0.242 | [4] -0.058 | [5] 0.205

DNA2 (UniProt P51530)
inactive: nilotinib 0.011 | [1] 0.007 | dasatinib 0.069 | [2] 0.005 | [3] 0.05 | quisinostat -0.069 | tipifarnib -0.04 | [4] 0.043 | [6] 0.067

CSNK2A1, A0A2R8Y4D6
inactive: [5] 0.085

DIAPH1 (UniProt H9KV28)
inactive: nilotinib -0.027 | [1] -0.122 | [2] 0.053 | quisinostat -0.093 | tipifarnib -0.051 | [4] -0.001 | [5] 0.05 | [6] 0.111

DNAH5 (UniProt Q8TE73)
inactive: nilotinib -0.029 | [1] -0.036 | dasatinib -0.072 | [2] -0.013 | [3] -0.156 | tipifarnib -0.128 | [5] -0.073 | [6] -0.049

CSNK1A1 isoform 3 (UniProt P48729)
inactive: dasatinib 0.048 | [3] -0.183

COL12A1 (UniProt Q99715)
inactive: dasatinib -0.097 | [3] 0.198 | quisinostat -0.056 | [4] 0.166 | [5] 0.827 | [6] -0.154

CNTN4 (UniProt Q8IWV2)
active: quisinostat -0.561
inactive: nilotinib 0.127 | [1] -0.06 | [2] 0.306 | tipifarnib -0.006 | [4] 0.151 | [5] 0.072 | [6] -0.024

CNNM2 (UniProt Q9H8M5)
inactive: dasatinib -0.021 | [3] -0.044 | quisinostat 0.217 | [4] -0.077 | [5] -0.001 | [6] -0.006

CSRP2 (UniProt Q16527)
inactive: quisinostat -0.012 | [4] 0.068

DPY19L3 (UniProt Q6ZPD9)
active: [6] -0.683
inactive: quisinostat -0.103 | [4] 0.034 | [5] 0.045

DDX4 (UniProt Q9NQI0)
Chain of UniProt Q9NQI0 (Q9NQI0 whole entry, looked up): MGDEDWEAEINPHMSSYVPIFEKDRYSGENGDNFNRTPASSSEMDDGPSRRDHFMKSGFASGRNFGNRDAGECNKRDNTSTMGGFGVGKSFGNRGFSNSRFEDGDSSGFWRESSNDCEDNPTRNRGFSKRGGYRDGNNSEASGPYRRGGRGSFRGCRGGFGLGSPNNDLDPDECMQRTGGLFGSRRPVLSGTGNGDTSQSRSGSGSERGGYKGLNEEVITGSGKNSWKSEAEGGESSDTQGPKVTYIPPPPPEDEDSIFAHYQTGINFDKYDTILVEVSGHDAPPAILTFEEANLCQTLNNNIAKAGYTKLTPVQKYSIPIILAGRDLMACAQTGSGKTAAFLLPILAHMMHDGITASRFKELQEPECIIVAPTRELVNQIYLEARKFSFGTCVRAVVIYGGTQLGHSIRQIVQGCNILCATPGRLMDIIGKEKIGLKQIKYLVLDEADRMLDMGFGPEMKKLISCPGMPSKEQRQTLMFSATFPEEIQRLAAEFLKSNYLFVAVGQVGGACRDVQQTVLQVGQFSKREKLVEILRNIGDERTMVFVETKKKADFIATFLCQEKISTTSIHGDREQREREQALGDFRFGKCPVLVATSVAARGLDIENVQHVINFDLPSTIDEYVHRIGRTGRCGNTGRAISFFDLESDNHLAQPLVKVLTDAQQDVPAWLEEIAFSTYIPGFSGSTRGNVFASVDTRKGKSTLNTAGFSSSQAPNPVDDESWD
inactive: nilotinib -0.108 | [1] 0.043 | dasatinib 0.014 | [2] -0.085 | [3] 0.076 | tipifarnib 0.028 | [5] 0.062 | [6] 0.059

DLGAP5 isoform 3 (UniProt Q15398)
inactive: dasatinib 0.017 | [3] 0.18

CSDE1 isoform 3 (UniProt O75534)
inactive: nilotinib 0.064 | [1] -0.135 | [2] 0.016 | quisinostat 0.022 | tipifarnib -0.02 | [4] -0.085 | [5] -0.021

CNK3/IPCEF1 isoform 2 (UniProt G9CGD6)
Chain of UniProt G9CGD6 (G9CGD6 whole entry, looked up): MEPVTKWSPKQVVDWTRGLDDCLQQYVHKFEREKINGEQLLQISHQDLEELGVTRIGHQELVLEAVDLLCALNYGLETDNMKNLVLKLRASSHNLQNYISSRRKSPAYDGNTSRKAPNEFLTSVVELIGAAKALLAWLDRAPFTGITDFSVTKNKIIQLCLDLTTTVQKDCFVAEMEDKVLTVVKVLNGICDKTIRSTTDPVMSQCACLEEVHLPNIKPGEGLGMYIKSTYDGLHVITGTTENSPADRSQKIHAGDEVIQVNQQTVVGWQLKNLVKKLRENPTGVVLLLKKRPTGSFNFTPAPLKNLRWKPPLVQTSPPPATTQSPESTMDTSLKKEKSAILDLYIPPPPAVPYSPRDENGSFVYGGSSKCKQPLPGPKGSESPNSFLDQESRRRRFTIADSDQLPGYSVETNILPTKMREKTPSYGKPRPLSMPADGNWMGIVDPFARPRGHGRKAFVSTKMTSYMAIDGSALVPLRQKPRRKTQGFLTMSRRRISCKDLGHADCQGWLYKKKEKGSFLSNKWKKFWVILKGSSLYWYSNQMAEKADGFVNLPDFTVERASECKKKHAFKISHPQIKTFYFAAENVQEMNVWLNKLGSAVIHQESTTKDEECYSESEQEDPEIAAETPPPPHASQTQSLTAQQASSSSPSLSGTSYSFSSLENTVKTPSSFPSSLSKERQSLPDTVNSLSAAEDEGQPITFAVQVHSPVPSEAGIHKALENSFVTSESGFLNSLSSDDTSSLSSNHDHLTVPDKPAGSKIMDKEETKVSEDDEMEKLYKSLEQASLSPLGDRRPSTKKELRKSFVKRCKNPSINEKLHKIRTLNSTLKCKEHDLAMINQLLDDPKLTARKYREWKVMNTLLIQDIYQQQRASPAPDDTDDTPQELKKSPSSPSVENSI
inactive: dasatinib -0.131 | [3] 0.002 | [6] 0.168

CYP2S1 isoform 2 (UniProt Q96SQ9)
inactive: dasatinib 0.116 | [3] 0.093 | quisinostat 0.014 | [4] -0.135 | [5] 0.054 | [6] -0.056

CYP4V2 (UniProt Q6ZWL3)
inactive: dasatinib -0.041 | [3] 0.049 | quisinostat 0.103 | [4] -0.026 | [5] -0.101 | [6] -0.033

CSNK1G3 isoform 4 (UniProt Q9Y6M4)
inactive: [5] 0.083

COPS9 (UniProt Q8WXC6)
Chain of UniProt Q8WXC6 (Q8WXC6 whole entry, looked up): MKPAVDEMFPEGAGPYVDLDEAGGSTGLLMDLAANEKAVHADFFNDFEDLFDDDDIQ
inactive: [5] -0.074 | [6] 0.214

CNOT2 (UniProt F8VRS8)
inactive: [6] -0.122

CORO7 (UniProt P57737)
Chain of UniProt P57737 (P57737 whole entry, looked up): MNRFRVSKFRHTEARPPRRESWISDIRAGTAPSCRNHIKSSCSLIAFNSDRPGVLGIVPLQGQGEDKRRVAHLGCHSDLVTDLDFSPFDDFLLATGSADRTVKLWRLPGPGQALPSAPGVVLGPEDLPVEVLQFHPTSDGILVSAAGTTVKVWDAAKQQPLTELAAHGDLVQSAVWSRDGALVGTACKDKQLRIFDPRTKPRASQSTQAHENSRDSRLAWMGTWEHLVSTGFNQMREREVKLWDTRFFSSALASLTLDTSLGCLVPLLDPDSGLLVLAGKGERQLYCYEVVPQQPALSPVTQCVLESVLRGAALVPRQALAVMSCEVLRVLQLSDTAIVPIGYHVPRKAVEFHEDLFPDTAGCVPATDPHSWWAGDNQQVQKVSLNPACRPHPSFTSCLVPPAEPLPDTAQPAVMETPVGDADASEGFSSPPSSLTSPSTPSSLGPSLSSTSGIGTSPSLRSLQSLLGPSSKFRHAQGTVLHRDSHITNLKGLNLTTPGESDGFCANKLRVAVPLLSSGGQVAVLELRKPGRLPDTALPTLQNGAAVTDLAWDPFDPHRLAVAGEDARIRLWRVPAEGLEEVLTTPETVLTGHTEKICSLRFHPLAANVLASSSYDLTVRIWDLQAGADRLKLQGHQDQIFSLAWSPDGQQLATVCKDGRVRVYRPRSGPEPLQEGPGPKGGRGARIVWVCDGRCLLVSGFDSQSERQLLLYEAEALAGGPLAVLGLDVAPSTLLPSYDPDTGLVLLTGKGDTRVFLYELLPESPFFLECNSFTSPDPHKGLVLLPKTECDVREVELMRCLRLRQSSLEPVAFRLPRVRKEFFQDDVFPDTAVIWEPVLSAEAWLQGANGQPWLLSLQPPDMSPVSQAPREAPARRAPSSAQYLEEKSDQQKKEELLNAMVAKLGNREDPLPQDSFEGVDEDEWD
inactive: nilotinib -0.102 | [1] 0.136 | dasatinib 0.024 | [2] -0.072 | [3] 0.119 | quisinostat 0.171 | tipifarnib -0.051 | [4] 0.088 | [6] 0.183

CRLS1 (UniProt Q9UJA2)
Chain of UniProt Q9UJA2 (Q9UJA2 whole entry, looked up): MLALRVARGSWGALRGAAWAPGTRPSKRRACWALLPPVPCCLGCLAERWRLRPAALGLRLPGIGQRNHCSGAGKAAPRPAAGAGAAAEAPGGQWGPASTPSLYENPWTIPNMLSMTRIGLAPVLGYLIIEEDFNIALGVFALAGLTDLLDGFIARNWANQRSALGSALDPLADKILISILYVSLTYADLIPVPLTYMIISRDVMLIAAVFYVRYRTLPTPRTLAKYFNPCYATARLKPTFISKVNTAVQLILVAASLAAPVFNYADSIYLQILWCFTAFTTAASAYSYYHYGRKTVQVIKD
inactive: nilotinib 0.1 | [1] -0.096 | [2] -0.143 | quisinostat -0.122 | tipifarnib -0.01 | [4] 0.066 | [5] -0.018 | [6] -0.067

DDAH1 (UniProt O94760)
inactive: dasatinib -0.244 | [3] 0.174 | quisinostat -0.013 | [4] -0.003 | [5] -0.034 | [6] -0.016

DBF4 (UniProt Q9UBU7)
inactive: nilotinib 0.05 | [1] 0 | dasatinib 0.091 | [2] 0.17 | [3] -0.021 | quisinostat 0.038 | tipifarnib -0.146 | [4] 0.043 | [6] 0.07

DHX32 (UniProt Q7L7V1)
inactive: nilotinib -0.025 | [1] -0.027 | [2] -0.044 | quisinostat -0.015 | tipifarnib -0.061 | [4] 0.142 | [6] 0.108

CUX1 isoform 2 (UniProt Q13948)
inactive: dasatinib 0.001 | [3] 0.101 | quisinostat 0.072 | [4] -0.026 | [5] -0.073 | [6] 0.012

COL6A3 (UniProt P12111)
inactive: nilotinib 0.05 | [1] 0.151 | dasatinib 0.032 | [2] 0.02 | [3] -0.055 | quisinostat 0.123 | tipifarnib -0.009 | [4] 0 | [6] -0.155

CNOT4 isoform 9 (UniProt O95628)
inactive: dasatinib -0.062 | [3] -0.052 | quisinostat 0.17 | [4] -0.058 | [5] 0.081 | [6] -0.024

DAZAP1 (UniProt K7EQ02)
inactive: nilotinib -0.221 | [1] 0.096 | [2] 0.119 | tipifarnib -0.039

CPLX1 (UniProt O14810)
active: dasatinib 1.05
inactive: [3] -0.134 | [5] 0.178
